Calls of active or inactive are those of the source. The calls were made as follows: active = hit-call score of the fitted dose curve at least 0.9, where 1 is the maximum; inactive = score below 0.9.

A short description of the test: ATG_PPRE_CIS: Attagene CIS-FACTORIAL HepG2 Assay for human Peroxisome Proliferator-activated Response Element (PPRE) (AID 2282958). The conditions noted are these: HepG2 PPRE cis-element reporter, Attagene transcription factor profiling; actives raise or lower the signal. The protocol:
ATG_CIS is a cell-based, multiplexed-readout assay that uses HepG2, a human liver cell line, with measurements taken at 24 hours after chemical dosing in a 24-well plate.ATG_PPRE_CIS is one of 52 assay component(s) measured or calculated from the ATG_CIS assay. It is designed to make measurements of mRNA induction, a form of inducible reporter, as detected with fluorescence intensity signals by Reverse transcription polymerase chain reaction (RT-PCR) and Capillary electrophoresis technology.Data from the assay component ATG_PPRE_CIS was analyzed into 1 assay endpoint. This assay endpoint, ATG_PPRE_CIS, was analyzed with bidirectional fitting relative to DMSO as the negative control and baseline of activity. Using a type of inducible reporter, measures of mRNA for gain or loss-of-signal activity can be used to understand the reporter gene at the transcription factor-level as they relate to the gene PPARA and PPARD and PPARG. Furthermore, this assay endpoint can be referred to as a primary readout, because this assay has produced multiple assay endpoints where this one serves a reporter gene function. To generalize the intended target to other relatable targets, this assay endpoint is annotated to the nuclear receptor intended target family, where the subfamily is non-steroidal.
Human liver HepG2 cells are transiently transfected with multiple reporter transcription units (MRTUs) in 6-well plates using FuGene 6 reagent (Roche; 3 ml FuGene/1 mg DNA). The MRTU constructs are regulated by a cis-regulating element (promoter). […] A major difference between the CIS and TRANS system is that in CIS activities of endogenous TFs are measured, whereas the TRANS assay evaluates changes in activities of exogenous, chimeric NR-Gal4 proteins. […] At the end of 24 hour incubation, total RNA was isolated using TriZol reagent (Invitrogen). The isolated RNA is then reverse-transcribed using oligo(dT) primer and Mo-MLV reverse transcriptase (Invitrogen) with DNAse I (Ambion) treatment for 30 min. The one-tenth of the produced cDNA was amplified by PCR using Taq DNA polymerase (Invitrogen) and two reporter sequence-specific primers. The PCR products were fluorescently labeled by primer extension with 6-arboxyfluorescein (6-FAM) 5'-labeled reporter sequence-specific primer (2 min at 95 C, 20 s at 68 C and 10 min at 72 C) and these products were digested with 5U of HpaI (New England Biolabs) for 2h at 37 C. The fragments were purified using Qiaquick PCR columns (Qiagen), analyzed on an ABI 3130xL genetic analyzer (Applied Biosystems) with peak positions identified by using a set of X-rhodamine (ROX)-labeled MapMarker1000 molecular weight standards (BioVentures). The raw capillary electrophoresis data was processed using Attagraph software (Attagene).
With `c1cc(C(c2ccc(OCC3CO3)cc2)C(c2ccc(OCC3CO3)cc2)c2ccc(OCC3CO3)cc2)ccc1OCC1CO1` (stereo not given), the result was inactive.

For `OC1CCCC1`, the result was inactive. Turning to `CCCc1ccc(OC)cc1`, the compound was called inactive. The same measure, in the same setting: next, `C=C(C)CCO`: “inactive”; `CCC(Cc1ccccc1)(C(=O)c1ccc(N2CCOCC2)cc1)N(C)C` (stereo not given): “inactive”. By AC50 is commonly meant the concentration giving half of the maximal activity seen. On to `O=c1cc(-c2ccccc2)oc2ccccc12`, for which the AC50 is 4.81 µM (active). Turning to `CC(C)(C)c1ccc(-c2ccc(C(C)(C)C)cc2)cc1`, the compound was called inactive.

Regarding `Oc1ccc(Cl)cc1Cc1cc(Cl)ccc1O`, the AC50 is 4.48 µM (active). Take `CC(C)c1ccc(C=O)cc1`: the outcome was inactive. Same read-out and setting: next, `CC(CC=O)CCCC(C)(C)O` (stereo not given): “inactive”; `COc1ccc(-c2coc3cc(O)ccc3c2=O)cc1`: “inactive”; `CC(=O)OCc1ccco1`: “inactive”. The same measure, in the same setting: under `CC(C)=CCC[C@H](C)CCO` stands “inactive”. `Nc1ccc(Oc2ccc(N)c(N)c2)cc1`: the AC50 is 58.4 µM (active). Consider `O=C1CCCN1CCO`, for which the call was inactive. Same read-out and setting: next, `CCN(Cc1cccc(S(=O)(=O)O)c1)c1ccc(C(=C2C=CC(=[N+](CC)Cc3cccc(S(=O)(=O)[O-])c3)C=C2)c2ccccc2)cc1`: “inactive”; `CC1(C)S[C@@H]2[C@H](NC(=O)COc3ccccc3)C(=O)N2[C@H]1C(=O)O`: “inactive”; `C1CN(SSN2CCOCC2)CCO1`: “inactive”. On to `NNC(=O)c1cccc(C(=O)NN)c1`, for which the outcome was inactive. Regarding `CCCCCCOc1cc(C)c(O)c(C)c1C`, the compound was called inactive. Still for that read-out and setting: next, `Clc1nc2ccccc2s1`: “inactive”. Same read-out and setting: next, `C=CC(=O)OCCOC1C2CCC1C1CC=CC12` (stereo not given): “inactive”.

On to `CCCCCCC(O)CO` (stereo not given), for which the result was inactive. In the case of `O=C(Oc1ccccc1)c1ccc2ccccc2c1O`, the half-maximal activity concentration (AC50) was 41.6 µM (active). In the case of `C=CCCCCCCCCC(=O)OCCCC`, the compound was called inactive. Same read-out and setting: under `O=c1cc[nH]c(=S)[nH]1` stands “inactive”; under `CCCCCCCCc1ccc(Nc2ccc(CCCCCCCC)cc2)cc1`, “inactive”. Same read-out and setting: under `O=C1Nc2ccccc2C1(c1ccc(O)cc1)c1ccc(O)cc1` stands “inactive”; under `CCOC(F)(F)C(F)(F)C(F)(F)C(F)(F)F`, “inactive”; under `N#CCc1ccc(Cl)cc1Cl`, “inactive”. Same read-out and setting: next, `COC(=O)/C=C\C(=O)O`: “inactive”; `O=C1C=CC(=O)O1`: “inactive”. Turning to `Cc1ccccc1C`, the result was inactive. Still for that read-out and setting: next, `O=C(C=Cc1ccccc1)OCc1ccccc1`: “inactive”; `CCCCC/C=C\C/C=C\CCCCCCCC(=O)OC`: “inactive”; `CCCCCCCCCCC=CC#N`: “inactive”. In the case of `Nc1ccc(-c2ccc(F)cc2)cc1`, the compound was called inactive. Still for that read-out and setting: next, `C=CC(=O)OCC(Br)CBr` (stereo not given): “inactive”; `O=C1CCCCCCCCCCCCCCCO1`: “inactive”; `O=S1(=O)OC(c2ccc(O)cc2)(c2ccc(O)cc2)c2ccccc21`: “inactive”.

The values above are taken from PubChem BioAssay (EPA / NIEHS).
